This passage reports growth results from PubChem BioAssay (NCI).

Assay in all cases: NCI-60 one-dose screen, 48 h (100 = growth as untreated, 0 = no growth, -100 = all killed)
Common to all, as to conditions: 10 µM unless noted

The test system of experiment [1] is SK-MEL-2 melanoma.
Experiment [2] concerns EKVX NSCLC.
For experiment [3], the system named is SN12C renal.
The test system of experiment [4] is UO-31 renal.
Experiment [5] has as its system TK-10 renal.
Experiment [6] relates to ACHN renal.
Experiment [7] concerns CAKI-1 renal.
Experiment [8] concerns CCRF-CEM leukemia.
Experiment [9] has as its system MOLT-4 leukemia.
For experiment [10], the system named is SR leukemia.
The subject of experiment [11] is OVCAR-8 ovarian.
Experiment [12] concerns OVCAR-5 ovarian.
In experiment [13] the test system is OVCAR-4 ovarian.
For experiment [14], the system named is IGROV1 ovarian.
Experiment [15] deals with OVCAR-3 ovarian.
In experiment [16] the test system is HS 578T breast.
Experiment [17] relates to NCI/ADR-RES ovarian.
Experiment [18] concerns RPMI-8226 leukemia.
Experiment [19] concerns SK-OV-3 ovarian.
Experiment [20] has as its system A498 renal.

Compounds without any hit were thinned out: in the full panel of roughly 83,000, 20% have a hit.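 Step 1: grow cells in 96-well plates. Step 2: add test compound at a single concentration. Step 3: incubate 48 h. Step 4: record percent growth.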 Unmarked numbers belong to inactive results. Active and inactive are the calls of the source. Rule for the calls: active = growth percent below 10; inactive = the rest.

For `O=C1Nc2ccccc2/C1=N/N=C/c1ccsc1`, the growth in experiment [1] was 107%; in experiment [2] it was 90.9%; in experiment [3] it was 95.3%; in [4], 74.8%; in experiment [5], 137%; in experiment [6] it was 102%. The growth in experiment [7] is 92%; in experiment [8], 101%; in [9], 103%; in [10], 88.6%; in experiment [11], 102%; in experiment [12], 115%. The growth is 90.4% in experiment [13]; 101% in [14]; 103% in experiment [15]; 94.4% in [16]; 110% in [17].

For `COC1(CC[C@@H](C)COC2OC(CO)C(O)C(O)C2O)O[C@H]2C[C@H]3[C@@H]4CC=C5C[C@@H](OC6OC(CO)C(OC7OC(C)C(O)C(O)C7O)C(O)C6OC6OC(C)C(O)C(O)C6O)CC[C@]5(C)[C@H]4CC[C@]3(C)[C@H]2[C@@H]1C` (some centres not stated), the growth in experiment [1] is -71% (active); in [2], 4.85% (active); in experiment [3], -64.7% (active); in experiment [4], -65.4% (active); in experiment [5] it was -60.4% (active); in [6], -87.4% (active). The growth is -76.5% (active) in [7]; -95.2% (active) in experiment [8]; -99.1% (active) in experiment [9]; -56.3% (active) in experiment [18]; -64.6% (active) in experiment [11]; -86.6% (active) in experiment [12]. Moreover, the growth in [13] was -64.7% (active); in experiment [19] it was -71.8% (active); in [14], -78.6% (active); in [15], -73.6% (active); in experiment [17] it was -75.6% (active).

For `NS(=O)(=O)c1cnccc1-n1ccc(=O)c(S(N)(=O)=O)c1`, the growth in experiment [1] is 81.1%; in experiment [2], 90.3%; in experiment [3] it was 92.6%; in experiment [4] it was 68.6%; in experiment [5], 83.8%; in experiment [6], 93.6%. Further, the growth in [20] is 85.4%; in experiment [8], 88.5%; in [9], 76.9%; in experiment [10], 86.5%; in experiment [18] it was 60.4%; in [11], 100%. The growth was 89.7% in [12]; 95.2% in experiment [13]; 81.1% in experiment [19]; 93.3% in [15]; 64% in [16]; 98.5% in experiment [17].

Regarding `CCn1c(Sc2nnc(NC(=O)CCN3CCCC3)s2)nc2c1c(=O)n(C)c(=O)n2C`, the growth in [1] is 108%; in experiment [2], 99.3%; in experiment [3] it was 96.8%; in [4], 88.7%; in [5] it was 104%; in [6], 100%. For the same compound, the growth was 94.6% in experiment [7]; 103% in experiment [8]; 108% in experiment [9]; 98.3% in experiment [12]; 105% in experiment [13]; 115% in [14]. In addition, the growth in experiment [15] was 109%; in experiment [16], 100%; in experiment [17], 109%.

On to `COc1ccc(C2=NC(=O)NC2c2ccc(OC)cc2)cc1` (configuration not stated), for which the growth in experiment [1] was 59.9%; in [2], 75.9%; in [3], 71%; in [4], 61%; in [5] it was 87.6%; in experiment [6], 83.2%. Besides, the growth in experiment [7] was 50.6%; in experiment [8], 68.3%; in experiment [9], 65.8%; in experiment [18], 57.4%; in experiment [12], 77.8%; in experiment [13], 74.8%. The growth in [19] was 66.4%; in experiment [14] it was 77.8%; in experiment [15], 69%; in experiment [17], 1.85% (active).

Take `CN(C)c1ccc(-c2cc(-c3ccc(Nc4nc(Nc5ccccc5)nc(Nc5ccc(Cl)cc5)n4)cc3)nc(N)n2)cc1`: the growth is 47.2% in experiment [1]; 33.3% in experiment [2]; 50% in [3]; 39% in [4]; 74.6% in [5]; 46.3% in experiment [6]. Moreover, the growth in experiment [7] was 39.5%; in [8], 5.11% (active); in experiment [9], -4.17% (active); in experiment [18], 34.1%; in experiment [11] it was 51.3%; in experiment [12], 36.6%. Further, the growth in [13] is 49.6%; in experiment [19], 85.4%; in experiment [14] it was 39.2%; in experiment [17] it was 15.5%.

On to `N=C(N)c1ccc(-c2ccc(-c3ccc(Cl)cn3)s2)cc1`, for which the growth in experiment [1] is 99.8%; in [2], 65.8%; in experiment [3] it was 10.2%; in [4], 57.6%; in [5] it was 91.9%; in experiment [6], 12%. Further, the growth in [7] is 63.2%; in [8] it was 3.3% (active); in [9], 4.73% (active); in [10], 6.63% (active); in experiment [11] it was 38%; in [12] it was 52.2%. The growth is 40% in experiment [13], 14.4% in experiment [14], 4.7% (active) in experiment [15] and 62.4% in experiment [17].

As for `O=C(NCCOCCOCCNc1cccc2c1C(=O)N(C1CCCNC1=O)C2=O)c1cc2c(o1)C(=O)c1ccccc1C2=O` (configuration not stated), the growth was -13.6% (active) in experiment [1]; 17.7% in [2]; -74.3% (active) in experiment [3]; -19.8% (active) in [4]; 8.39% (active) in [5]; 14% in [6]. Further, the growth in [7] was -10.1% (active); in experiment [8], 14.9%; in experiment [9], 8.89% (active); in experiment [10], 13.3%; in experiment [11] it was 3.33% (active); in experiment [12], -84.5% (active). Further, the growth is -98.1% (active) in experiment [13], -15.4% (active) in [14], -22.2% (active) in [16] and 48.6% in experiment [17].

`CCCc1cc(=O)oc2c3c(c4c(c12)OC(C)(C)C=C4)O[C@@H](C)[C@H](C)C3=O`: the growth in experiment [1] is 97.1%; in experiment [2], 63%; in [3], 82.7%; in experiment [4], 71.9%; in experiment [5] it was 83.2%; in experiment [6], 84.2%. In addition, the growth was 72.8% in experiment [7]; 70.3% in experiment [8]; 69.1% in experiment [9]; 56.1% in experiment [18]; -19.4% (active) in [12]; 67.8% in experiment [13]. Also, the growth in experiment [19] was 92.3%; in [14], 74.8%; in experiment [15], 86.6%; in [17], 0.517% (active).
